The source of these data is PubChem BioAssay (EPA / NIEHS).

Values joined by “and” are separate entries in the source; they are usually repeats but may differ in a detail not shown here. Identical values can stand only once. Inconclusive results are not listed. Active and inactive are the calls of the source. Rule for the calls: active = hit-call score of the fitted dose curve at least 0.9, where 1 is the maximum; inconclusive = response in the unintended direction; inactive = score below 0.9.

What is called AC50 is the concentration at which the activity in the assay is half-maximal.

The test can be described thus: TOX21_p53_BLA_p5_viability: Viability Assessment in the Tox21 HCT-116 p53 Agonism Beta-lactamase Assay, Phase 5 (AID 2283600). The text has this:
TOX21_p53_BLA_p5 is a cell-based, single-readout assay that uses HCT116, a human intestinal cell line, […] in a 1536-well plate.TOX21_p53_BLA_p5_viability is an assay readout measuring cellular ATP content and detected with CellTiter-Glo Luciferase-coupled ATP quantitation.TOX21_p53_BLA_p5_viability used a type of viability reporter where loss-of-signal activity can be used to understand changes in the cell viability. Furthermore, this assay endpoint can be referred to as a secondary readout, because this assay has produced multiple assay endpoints where this one serves a viability function. To generalize the intended target to other relatable targets, this assay endpoint is annotated to the cell cycle intended target family, where the subfamily is cytotoxicity.
Thawing Method: Place 14 mL of pre-warmed thaw medium into a 15 mL of conical tub. Remove the vial of cells to be thawed from liquid nitrogen and thaw rapidly by placing at 37C in a water bath with gentle agitation for 1-2 minutes. Decontaminate the vial by wiping with 70% ethanol before opening in a biological safety cabinet. Transfer the vial contents drop-wise into 14 mL of thaw medium in a sterile 15-mL conical tub. Centrifuge cells at 900 rpm for 4 minutes and resuspend in thaw medium. Transfer contents to the T75 tissue culture flask containing Thaw Medium and place flask in a humidified 37C/5% CO2 incubator. Switch to growth medium at first passage.Propagation Method: Aspirate medium, rinse once in DPBS, add 0.25% Trypsin/EDTA and swirl to coat the cell evenly. Add an equal volume of Growth Medium to inactivate Trypsin after 2-3 minutes incubation at 37C. Centrifuge cells at 900 rpm for 4 minutes and resuspend in growth medium. Cell should be passage or fed at least twice a week.Assay Protocol: Harvest cells from culture in growth medium and resuspend in assay medium. 2.2 Dispense 4000 cells/5 uL/well into 1536-well black/clear bottom plates using a Multidrop dispenser. After the cells were incubated at 37C for 5 hours, 23 nL of compounds dissolved in DMSO were transferred to the assay plate by a PinTool resulting in a 217-fold dilution. Incubate the plates for 16 hours at 37C, 5% CO2. Add 1 uL of 6X LiveBLAzer FRET B/G (CCF4-AM) Substrate Mixture to each well using a BioRAPTR dispenser and incubate the plates at room temperature for 2 hours. Measure fluorescence intensity at 460 and 530 nm emission and 405 nm excitation by an Envision detector. Data is expressed as the ratio of 460nm/530nm emissions. Add 4 uL of Cell-titer Glo to each well using BioRAPTR and incubate the plates at room temperature for […]. For cell viability readout that measures cytotoxicity, 4 ul/well of CellTiter-Glo reagent was added into the assay plates using a Flying Reagent Dispenser. After 30 min incubation at room temperature, the luminescence intensity in the plates was measured using a ViewLux plate reader.
In the case of `CCC[CH2][Sn]([CH2]CCC)([O]C(C)=O)[O]C(C)=O`, the result was inactive.
On the same count and under the same terms, under `CCCC[P+](CC)(CCCC)CCCC` (tested in a mixture with another compound) stands “inactive”; under `N#CC(C#N)=C(C#N)C#N`, “inactive”.
The same measure, in the same setting: the value for `CC(C)(CCl)C(=O)Cl` was “inactive”; that for `CCN(CC)c1c([N+](=O)[O-])cc(C(F)(F)F)c(N)c1[N+](=O)[O-]` was “inactive”.
For the compound `Cc1nnc2n1-c1sc(CCc3ccc(CC(C)C)cc3)cc1C(c1ccccc1Cl)=NC2C` (stereo not given), the AC50 is 23 µM (active).
Turning to `CSSC`, the result was inactive.
For the compound `O=[N+]([O-])c1cc([N+](=O)[O-])c2ccccc2c1`, the result was inactive.
The same measure, in the same setting: the value for `CCCCCCCCCCCCCCCCCC(=O)O` was “inactive”.
Still for that read-out and setting: the value for `O=C(O)c1nn(Cc2ccc(Cl)cc2Cl)c2ccccc12` was “inactive”; that for `S=C(SSC(=S)N1CCCCC1)N1CCCCC1` was “inactive”.
As to `O=S(=O)(c1ccccc1)c1ccccc1`, the call was inactive.
On the same count and under the same terms, under `CCCOC(=O)c1ccccc1C(=O)OCCC` stands “inactive”.
Turning to `Cc1ccc2cc(C)ccc2c1`, the outcome was inactive.
Same read-out and setting: under `Clc1ccc(CO/N=C(\Cn2ccnc2)c2ccc(Cl)cc2Cl)c(Cl)c1` stands “inactive”.
Regarding `N#CC(C#N)=Cc1cc(O)c(O)c(O)c1`, the compound was called inactive.
On the same count and under the same terms, the value for `COC(=O)c1ccc(CBr)cc1` was “inactive”.
Still for that read-out and setting: the value for `O=C1C=C2C=C[C@@H]3C[C@@]2(O1)[C@H]1CCCCN31` was “inactive”; that for `NC(=O)CS(=O)C(c1ccccc1)c1ccccc1` (stereo not given) was “inactive”.
Consider `COC1=CC(=O)O[C@@H](/C=C/c2ccc3c(c2)OCO3)C1`, for which the compound was classed as inactive.
Consider `O=c1[nH]c2ccccc2n1CCCN1CCC(n2c(=O)[nH]c3cc(Cl)ccc32)CC1`, for which the call was inactive.
`c1ccc2c(c1)Sc1ccccc1N2CC1CN2CCC1CC2` (stereo not given): the compound was classed as inactive.
On the same count and under the same terms, under `C#CC(C)(O)CC` (stereo not given) stands “inactive”; under `C=CCCC#N`, “inactive”.
For `O=C1C(Cl)=C(Cl)C(=O)C(Cl)=C1Cl`, the AC50 is 57.6 µM (active) and 56.4 µM (active).
For `C=CCc1ccc(OC(=O)Cc2ccccc2)c(OC)c1`, the call was inactive.
As to `Oc1cc[c]([Hg][Cl])cc1`, the AC50 is 25.3 µM (active) and 10.5 µM (active).
With `[Cl-].[Cl-].[Cl-].[Fe+3]`, the call was inactive.
Same read-out and setting: the value for `Cc1ccc2c(C)cccc2c1` was “inactive”.
As for `c1ccc2c(c1)[nH]c1cnccc12`, the call was inactive.
In the case of `COC(COC(N)=O)C1=C(N2CC2)C(=O)C(C)=C(N2CC2)C1=O` (stereo not given), the AC50 was 36.3 µM (active).
On to `CCCCc1ccc(C(=O)O)nc1`, for which the call was inactive.
`C=C[C@H]1CN2CC[C@H]1C[C@H]2[C@H](OC(=O)OCC)c1ccnc2ccc(OC)cc12`: the compound was called inactive.
In the case of `O=C1Nc2ccc(Cl)cc2C(c2ccccc2Cl)=NC1O` (stereo not given), the compound was called inactive.
For `CC(C)(Cl)[N+](=O)[O-]`, the call was inactive.
`CC(=O)O[C@H]1C[C@H](O[C@H]2[C@@H](O)C[C@H](O[C@H]3[C@@H](O)C[C@H](OC4CC[C@@]5(C)C(CC[C@@H]6[C@@H]5CC[C@]5(C)[C@@H](C7=CC(=O)OC7)[C@@H](O)C[C@]65O)C4)O[C@@H]3C)O[C@@H]2C)O[C@H](C)[C@H]1O[C@@H]1O[C@H](CO)[C@@H](O)[C@H](O)[C@H]1O` (stereo not given in full): the AC50 is 0.473 µM (active).
As for `Nc1c(Br)cc([N+](=O)[O-])cc1[N+](=O)[O-]`, the call was inactive.
Take `CC[n+]1c(-c2ccccc2)c2cc(N)ccc2c2ccc(N)cc21`: the compound was classed as inactive.
On the same count and under the same terms, the value for `ClC(Br)Br` was “inactive”; that for `COc1ccc2c3c1O[C@H]1[C@@H](O)C=C[C@H]4[C@@H](C2)NCC[C@@]341` was “inactive”.
